These results are taken from PubChem BioAssay (NCATS).

Where “and” joins values, the source holds several entries; their conditions need not be identical. Equal entries are not always repeated. Records with an inconclusive call do not appear. Calls of active or inactive are those of the source. Unless noted, calls follow the shape of the dose curve; as a rule, active = well fitted curve in the direction sought with a large enough effect; inconclusive = small, poorly fitted or top-dose-only effect, or another doubt; inactive = no such curve, though single readings can be large; an effect the other way counts as inactive or inconclusive.

Assay [1] addresses Estrogen receptor (Homo sapiens) (UniProt P03372). Put plainly: qHTS assay for small molecule agonists of estrogen receptor alpha signaling (AID 588514; calls by dose curve;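 also: 0% = vehicle only and 100% = reference agonist; nearly all actives have a fitted effect of over 70% in size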). Put shortly:
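EC50 and efficacy came from Hill fits of beta-lactamase reporter signal (CCF4 dye, 2 h at room temperature) scaled between DMSO and 20 nM 17-beta-estradiol. Agonist mode: HEK293 ER-alpha-UAS-bla cells in charcoal/dextran-stripped serum medium, 18 h compound exposure at 37 C.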
In general terms: In qHTS, concentration-response curves come from the screen itself.

The nature of assay [2]: qHTS assay for small molecule antagonists of peroxisome proliferator-activated receptor delta signaling (AID 588535; active = well fitted inhibition curve with a large enough effect in the signal ratio, with a control signal flat, not every such curve was filed as active; the % refers to the signal ratio;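 as to max response: cells co-treated with a PPAR-delta agonist as stimulator during compound exposure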). To be noted: HEK293T PPARd-UAS-bla, beta-lactamase FRET ratio, 18 h; 460 nm channel. In a few lines:
(§1)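 Titrations were run on PPAR-delta-UAS-bla HEK293T cells in charcoal/dextran-stripped serum, incubated 18 h at 37 C. CCF4 fluorescence (460/530 nm) after 2 h RT; Hill equation yields IC50 and maximal response.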

In assay [3] the target is Peroxisome proliferator-activated receptor delta (Homo sapiens) (UniProt Q03181). Described as above. In a few lines: as §1
Assay [4] addresses Peroxisome proliferator-activated receptor gamma (Homo sapiens) (UniProt P37231). Put plainly: qHTS assay for small molecule agonists of peroxisome proliferator-activated receptor gamma signaling (AID 588536; active = well fitted curve in the direction sought with a large enough effect in the signal ratio, with a control signal flat, not every such curve was filed as active; the % refers to the signal ratio;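 also: 0% = DMSO basal wells and 100% = rosiglitazone at 2 µM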). In a few lines:
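Cells were plated and held 6–6.5 h at 37 C, then compounds were added as a titration series. After a further 16 h, CCF4 dye was loaded for 2 h at room temperature and emission at 460/530 nm recorded.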

Assay [5] has as its target Vitamin D3 receptor (Homo sapiens) (UniProt P11473). Put plainly: qHTS assay for small molecule antagonists of vitamin D receptor signaling (AID 588541; calls by dose curve;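 also: receptor activated by calcitriol during compound treatment; series mostly up to about 77 µM; % is scaled to controls: 0 for no effect and ±100 for the full control effect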). In a few lines: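 Antagonist-mode beta-lactamase reporter assay: HEK293T VDR-UAS-bla cells were exposed to titrated compound alongside 1-alpha,25-dihydroxyvitamin D3 at 3 nM final for 16 h. Values were normalized to the 50 nM agonist control and DMSO basal, with IC50 and efficacy from Hill equation fits.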

Assay [6] in a line: qHTS assay for small molecule agonists of retinoid X receptor alpha signaling (AID 588544; calls by dose curve;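 as to activation: 0% = DMSO basal wells and 100% = reference agonist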). The note with it: HEK293T RXRa-UAS-bla, beta-lactamase reporter, 18 h; 530 nm emission.
Assay [7] has as its target Retinoic acid receptor RXR-alpha (Homo sapiens) (UniProt P19793). The assay is described as above.
For assay [8], the target named is Thyroid hormone receptor beta (Homo sapiens) (UniProt P10828). Put plainly: qHTS assay for small molecule agonists of thyroid hormone receptor beta signaling (AID 588545; calls by dose curve;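 also: 0% = DMSO only and 100% = 10 nM T3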). In a few lines: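 Stimulation of a TR-driven beta-lactamase reporter was quantified in GripTite HEK 293 cells. Compound series ran for 18 hrs; curves were normalized to T3 and DMSO controls and fitted to yield EC50.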

Assay [9] is described as follows: qHTS assay for small molecule antagonists of retinoid X receptor alpha signaling (AID 588546; active = well fitted inhibition curve with a large enough effect in the signal ratio, with a control signal flat, not every such curve was filed as active; the % refers to the signal ratio;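 also: cells stimulated with 9-cis-retinoic acid as agonist; % is scaled to controls: 0 for no effect and ±100 for the full control effect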). To be noted: HEK293T RXRa-UAS-bla, beta-lactamase ratio, antagonist mode; measured here: W530 green channel, cytotoxicity proxy. Put shortly: (§2)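 Beta-lactamase reporter inhibition, read as CCF4 fluorescence ratio (ex 405, em 460/530 nm) after 2 h at RT. HEK293T UAS-bla cells, 2500/well, were stimulated with 9-cis-RA at 500 or 100 nM final alongside test compound for 18 h at 37 C.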

For assay [10], the target named is Retinoic acid receptor RXR-alpha (Homo sapiens) (UniProt P19793). The assay is described as above. The note with it: HEK293T RXRa-UAS-bla, beta-lactamase ratio, antagonist mode. In a few lines: as §2
The target of assay [11] is Thyroid hormone receptor beta (Homo sapiens) (UniProt P10828). Put plainly: qHTS assay for small molecule antagonists of thyroid hormone receptor beta signaling (AID 588547; active = well fitted inhibition curve with a large enough effect in the signal ratio, with a control signal flat, not every such curve was filed as active; the % refers to the signal ratio;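 also: cells stimulated with 0.4 nM T3 agonist during compound exposure; series mostly up to about 77 µM; % is scaled to controls: 0 for no effect and ±100 for the full control effect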). To be noted: TR-UAS-bla HEK293, beta-lactamase ratio, antagonist mode, 18 h. Put shortly:
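Inhibition of T3-driven (0.4nM final) beta-lactamase reporter activity was measured over 0.59 nM to 92 uM compound after 18 h at 37 C. The cells were GripTite HEK293 TR-UAS-bla in charcoal/dextran-stripped serum, with CCF4 ratio read-out and IC50 from Hill fits.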

Assay [12] is described as follows: qHTS assay for small molecule activators of the p53 signaling pathway (AID 651743; active = well fitted activation curve with a large enough effect in the signal ratio, not every such curve was filed as active; the % refers to the signal ratio; also: series mostly up to about 92 µM; % of control where 0% means no effect). To be noted: HCT-116 p53RE-bla, beta-lactamase FRET ratio, 16 h; activation: stronger effect = higher value. Put shortly: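 After 16 hours compound treatment at 37 C, HCT-116 cells stably expressing p53RE-driven beta-lactamase were loaded with LiveBLAzer B/G FRET substrate for 2 hours at room temperature. Fluorescence intensity served as the p53 activation read-out.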

A short description of assay [13]: qHTS assay for environmental chemicals that activate the Aryl hydrocarbon Receptor (AhR) signaling pathway (AID 651777). Also: % of control where 0% means no effect; nearly all actives have a fitted effect of over 15% in size. To be noted: 1A2-DRE human hepatoma cells, luciferase, 24 h; activation: stronger effect = higher value. In a few lines:
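Stable CYP1A2 promoter/DRE-luciferase human hepatoma line treated 24 hr; One-Glo luminescence, 30 min RT.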

Assay [14] has as its target Peroxisome proliferator-activated receptor alpha (Homo sapiens) (UniProt Q07869). Put plainly: qHTS assay for small molecule agonists of the peroxisome proliferator-activated receptor alpha (PPARalpha) signaling pathway (AID 651778). Also: % of control where 0% means no effect. The note with it: PathHunter PPARalpha complementation, chemiluminescence, 6 h; max response: stronger effect = higher value. In a few lines: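 Chemiluminescence from complemented enzyme reported PPARalpha activation in cells after 6 hr of compound treatment at 37 C. The detection reagent was incubated for 60 min at room temperature, and compounds were scored as agonists.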

Assay [15] can be described thus: qHTS assay for small molecule agonists of the antioxidant response element (ARE) signaling pathway measured by Nrf2-dependant transcriptional activity (AID 720636; active = well fitted curve in the direction sought with a large enough effect in the repeat runs; an effect the other way counts as inactive or inconclusive;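 also: HepG2 cells with an ARE-driven luciferase reporter; % of control where 0% means no effect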). In a few lines: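 Reporter gene assay, HepG2 ARE-luc: 16 hr compound, 37 C, 5% CO2; read-out luciferase luminescence.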
Assay [16] can be described thus: qHTS assay for small molecule agonists of the antioxidant response element (ARE) signaling pathway measured by Nrf2-dependant transcriptional activity - cell viability counter screen (AID 720653; active = well fitted curve in the direction sought with a large enough effect in the repeat runs; an effect the other way counts as inactive or inconclusive; also: % is scaled to controls: 0 for no effect and ±100 for the full control effect). The note with it: ARE-bla HepG2 viability, CellTiter-Glo ATP luminescence, 16 h; max response: stronger effect = lower value. Put shortly:
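Cytotoxicity counter screen: intracellular ATP quantified by CellTiter-Glo luminescence in the same ARE-bla HepG2 plates, after 16 h compound exposure and a 2 h beta-lactamase substrate step.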

A short description of assay [17]: qHTS assay for cell viability of HEK293 cells (AID 743288). Also: % is scaled to controls: 0 for no effect and ±100 for the full control effect; nearly all actives have a fitted effect of over 50% in size. To be noted: ATP luminescence (CellTiter-Glo), 18 h; max response: stronger effect = lower value. Put shortly:
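After 18 h compound exposure at 37 C, parental HEK293 cells (2,000/well) are lysed with CellTiter-Glo and luminescence is read following 30 min at room temperature.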

Assay [18] is described as follows: qHTS assay for cell viability of the p53RE-bla HCT-116 cell line (AID 743292). Also: % is scaled to controls: 0 for no effect and ±100 for the full control effect; nearly all actives have a fitted effect of over 55% in size. Put shortly:
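Readout: CellTiter-Glo luminescence after 30 min RT. Treatment: compounds in DMSO, 16 h, 37 C. Cells: CellSensor p53RE-bla HCT-116, 4,000/well, preincubated 5 h.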

Assay [19] addresses Nuclear receptor subfamily 1 group I member 2 (Rattus norvegicus) (UniProt Q9R1A7). Put plainly: qHTS assay for small molecule activators of the rat pregnane X receptor (rPXR) signaling pathway (AID 651751; call rule not given here; also: 0% is about no effect). To be noted: rPXR reporter cells, luciferase (One-Glo), 24 h.
Assay [20] can be described thus: qHTS assay for small molecule activators of the human pregnane X receptor (PXR) signaling pathway (AID 720659; call rule not given here; also: 0% is about no effect).

Sequence of Peroxisome proliferator-activated receptor delta (Homo sapiens) (Q03181 whole entry, looked up): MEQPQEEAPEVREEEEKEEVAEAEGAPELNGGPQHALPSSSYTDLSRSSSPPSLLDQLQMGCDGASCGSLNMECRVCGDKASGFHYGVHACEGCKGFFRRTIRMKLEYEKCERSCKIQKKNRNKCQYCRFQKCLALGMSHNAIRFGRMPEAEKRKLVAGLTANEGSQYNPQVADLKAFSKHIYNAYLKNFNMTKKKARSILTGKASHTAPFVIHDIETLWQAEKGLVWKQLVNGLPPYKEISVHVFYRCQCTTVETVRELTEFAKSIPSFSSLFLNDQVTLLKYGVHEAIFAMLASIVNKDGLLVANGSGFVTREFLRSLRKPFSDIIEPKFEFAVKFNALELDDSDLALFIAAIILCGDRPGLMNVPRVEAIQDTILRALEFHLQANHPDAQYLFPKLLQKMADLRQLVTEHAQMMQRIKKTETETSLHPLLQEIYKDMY
Sequence of Nuclear receptor subfamily 1 group I member 2 (Rattus norvegicus) (Q9R1A7 whole entry, looked up): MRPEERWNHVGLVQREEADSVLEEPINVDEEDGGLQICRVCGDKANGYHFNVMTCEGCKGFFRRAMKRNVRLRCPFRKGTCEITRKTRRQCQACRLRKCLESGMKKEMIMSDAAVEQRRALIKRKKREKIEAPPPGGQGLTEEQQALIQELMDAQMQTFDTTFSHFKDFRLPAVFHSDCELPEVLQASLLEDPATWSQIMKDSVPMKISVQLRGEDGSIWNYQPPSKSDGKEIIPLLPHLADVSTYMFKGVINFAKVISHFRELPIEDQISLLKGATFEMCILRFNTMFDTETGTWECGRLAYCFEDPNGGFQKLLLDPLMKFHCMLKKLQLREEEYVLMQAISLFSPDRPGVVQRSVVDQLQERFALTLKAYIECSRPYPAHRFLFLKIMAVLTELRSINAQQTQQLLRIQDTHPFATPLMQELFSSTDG
Sequence of Estrogen receptor (Homo sapiens) (P03372 whole entry, looked up): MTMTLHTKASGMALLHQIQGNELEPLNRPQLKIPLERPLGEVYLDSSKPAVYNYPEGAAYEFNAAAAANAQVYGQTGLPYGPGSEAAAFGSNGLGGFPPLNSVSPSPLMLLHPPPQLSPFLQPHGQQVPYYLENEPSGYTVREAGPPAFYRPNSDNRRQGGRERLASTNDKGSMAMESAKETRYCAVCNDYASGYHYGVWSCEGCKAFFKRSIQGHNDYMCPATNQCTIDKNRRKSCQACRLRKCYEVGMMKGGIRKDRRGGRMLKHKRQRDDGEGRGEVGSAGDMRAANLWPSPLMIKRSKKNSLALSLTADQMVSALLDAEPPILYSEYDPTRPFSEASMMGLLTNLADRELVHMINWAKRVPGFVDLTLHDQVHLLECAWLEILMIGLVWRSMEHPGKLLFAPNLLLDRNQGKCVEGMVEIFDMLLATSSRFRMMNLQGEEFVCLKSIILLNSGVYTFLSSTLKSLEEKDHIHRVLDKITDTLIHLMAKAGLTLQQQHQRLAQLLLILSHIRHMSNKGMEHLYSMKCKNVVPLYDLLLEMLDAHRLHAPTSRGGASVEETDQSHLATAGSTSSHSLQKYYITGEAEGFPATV
Sequence of Peroxisome proliferator-activated receptor gamma (Homo sapiens) (P37231 whole entry, looked up): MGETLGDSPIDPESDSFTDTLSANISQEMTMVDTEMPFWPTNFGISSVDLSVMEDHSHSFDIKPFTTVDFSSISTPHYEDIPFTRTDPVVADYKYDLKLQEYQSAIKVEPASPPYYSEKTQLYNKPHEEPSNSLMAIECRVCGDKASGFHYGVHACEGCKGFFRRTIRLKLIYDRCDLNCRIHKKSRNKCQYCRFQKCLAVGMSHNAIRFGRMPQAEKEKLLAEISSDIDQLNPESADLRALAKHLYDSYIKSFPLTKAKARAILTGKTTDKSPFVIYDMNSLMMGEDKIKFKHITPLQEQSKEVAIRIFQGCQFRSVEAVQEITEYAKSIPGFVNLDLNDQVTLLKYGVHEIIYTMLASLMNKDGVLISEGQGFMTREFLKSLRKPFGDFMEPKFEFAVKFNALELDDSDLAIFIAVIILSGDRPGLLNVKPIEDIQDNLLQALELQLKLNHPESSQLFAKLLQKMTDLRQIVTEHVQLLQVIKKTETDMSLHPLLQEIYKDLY
Sequence of Retinoic acid receptor RXR-alpha (Homo sapiens) (P19793 whole entry, looked up): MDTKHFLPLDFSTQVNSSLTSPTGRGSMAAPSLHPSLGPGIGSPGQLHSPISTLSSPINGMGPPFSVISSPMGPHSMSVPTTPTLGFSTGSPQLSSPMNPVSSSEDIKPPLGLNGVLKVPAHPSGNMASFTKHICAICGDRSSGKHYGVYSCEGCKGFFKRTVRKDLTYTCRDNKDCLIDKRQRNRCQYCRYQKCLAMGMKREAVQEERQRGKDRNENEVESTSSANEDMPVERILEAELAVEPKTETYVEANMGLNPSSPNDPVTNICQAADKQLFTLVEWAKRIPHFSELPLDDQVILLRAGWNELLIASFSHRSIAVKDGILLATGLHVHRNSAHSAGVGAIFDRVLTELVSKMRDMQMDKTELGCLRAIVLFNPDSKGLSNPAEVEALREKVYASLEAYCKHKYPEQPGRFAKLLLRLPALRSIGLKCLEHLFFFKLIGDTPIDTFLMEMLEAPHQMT
Sequence of Thyroid hormone receptor beta (Homo sapiens) (P10828 whole entry, looked up): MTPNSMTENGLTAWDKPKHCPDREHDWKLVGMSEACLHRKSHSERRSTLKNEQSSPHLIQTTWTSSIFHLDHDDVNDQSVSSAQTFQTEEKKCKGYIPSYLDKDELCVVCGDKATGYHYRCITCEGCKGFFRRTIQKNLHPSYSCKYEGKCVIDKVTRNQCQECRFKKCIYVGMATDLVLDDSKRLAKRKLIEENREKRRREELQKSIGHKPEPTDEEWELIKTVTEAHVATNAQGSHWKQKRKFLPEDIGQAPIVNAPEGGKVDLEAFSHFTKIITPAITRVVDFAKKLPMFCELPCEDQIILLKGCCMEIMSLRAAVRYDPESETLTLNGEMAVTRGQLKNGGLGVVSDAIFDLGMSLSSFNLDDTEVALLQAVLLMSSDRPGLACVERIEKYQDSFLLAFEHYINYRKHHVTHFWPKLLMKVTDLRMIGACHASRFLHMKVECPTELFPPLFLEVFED
Sequence of Vitamin D3 receptor (Homo sapiens) (P11473 whole entry, looked up): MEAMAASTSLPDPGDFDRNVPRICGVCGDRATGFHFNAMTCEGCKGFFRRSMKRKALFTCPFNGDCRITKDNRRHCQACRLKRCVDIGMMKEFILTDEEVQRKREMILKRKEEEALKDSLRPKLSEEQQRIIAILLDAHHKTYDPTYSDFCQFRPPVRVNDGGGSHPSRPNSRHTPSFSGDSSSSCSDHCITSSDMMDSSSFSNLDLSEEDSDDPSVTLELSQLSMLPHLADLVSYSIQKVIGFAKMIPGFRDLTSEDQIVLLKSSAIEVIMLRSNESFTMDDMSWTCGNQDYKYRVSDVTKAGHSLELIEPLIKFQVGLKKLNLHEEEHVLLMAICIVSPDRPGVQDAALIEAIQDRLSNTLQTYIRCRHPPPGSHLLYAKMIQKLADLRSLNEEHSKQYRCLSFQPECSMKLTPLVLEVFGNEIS
Sequence of Peroxisome proliferator-activated receptor alpha (Homo sapiens) (Q07869 whole entry, looked up): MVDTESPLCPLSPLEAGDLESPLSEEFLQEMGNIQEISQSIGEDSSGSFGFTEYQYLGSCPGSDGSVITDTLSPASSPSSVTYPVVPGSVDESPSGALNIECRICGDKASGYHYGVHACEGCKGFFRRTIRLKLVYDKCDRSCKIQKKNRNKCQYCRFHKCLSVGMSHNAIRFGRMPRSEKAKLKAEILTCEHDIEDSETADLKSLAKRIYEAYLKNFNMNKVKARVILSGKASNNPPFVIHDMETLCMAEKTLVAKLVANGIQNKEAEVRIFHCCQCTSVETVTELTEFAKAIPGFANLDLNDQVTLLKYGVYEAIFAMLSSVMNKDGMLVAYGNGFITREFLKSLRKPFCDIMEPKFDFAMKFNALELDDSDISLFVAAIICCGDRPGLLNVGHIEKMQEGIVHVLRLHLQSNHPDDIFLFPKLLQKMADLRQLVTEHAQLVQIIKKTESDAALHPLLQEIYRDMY

For `FC(F)(F)c1ccc(Cl)c(Cl)c1`, the Potency entry in assay [1], in assay [3], in assay [5], in assay [7], in [8] and in [15] was “inactive” throughout. In addition, the Potency entry in [18] is “inactive”. Further, the max response was 40.3% in [2]; -13.8% in [6]; 5.97% in assay [9]; -9.01% (inactive) in [10]; 0.167% (inactive) in assay [14]; -4.28% (inactive) in assay [16]. Further, the max response in assay [17] was -13.4% (inactive); in assay [19], -0.267% (inactive). Further, the result in assay [4] and in [20] was inactive. The activity change % (negative = inhibition) in [11] was 7.4% (inactive). Moreover, the activation in assay [12] was -5.24% (inactive); in [13] it was 3.72% (inactive).

Turning to `O=C(O)CN(CCO)CCN(CC(=O)O)CC(=O)O`, the Potency entry in assay [1], in assay [3], in assay [5], in assay [7], in assay [8] and in [15] was “inactive” each time. In addition, the Potency result in assay [18] was “inactive”. In addition, the max response in assay [2] is 6.54%; in [6], -15.4%; in [9] it was -2.45%; in assay [10] it was -2.39% (inactive); in [16], -1.05% (inactive); in [17], -11.1% (inactive). Further, in [19], the max response is 1.3% (inactive). Further, the compound was called inactive in [4] and in assay [20]. Also, the activity change % (negative = inhibition) in assay [11] is -8.14% (inactive). In addition, the activation in assay [12] is -0.291% (inactive); in [13] it was -0.73% (inactive).

In the case of `CCOC(=O)C1=NN(c2ccc(Cl)cc2Cl)C(C)(C(=O)OCC)C1` (centres undefined), the Potency entry in [1], in assay [5], in assay [7], in assay [8], in [15] and in assay [18] was “inactive” throughout. The max response in assay [6] is -4.87%; in [14] it was 0.459% (inactive); in [16] it was 0.425% (inactive); in [17] it was -23.5% (inactive); in assay [19] it was -0.641% (inactive). In addition, the activation in [12] was -4.17% (inactive); in [13], -3.22% (inactive).

Regarding `CC1(C)[C@@H](C=C(Cl)Cl)[C@@H]1C(=O)OCc1cccc(Oc2ccccc2)c1`, the Potency entry in assay [1], in [3], in assay [5], in assay [15] and in assay [18] was “inactive” in each case. The max response in assay [2] was -21.4%; in assay [9], -10.2%; in [10] it was -8.61% (inactive); in assay [14], -0.645% (inactive); in assay [16], -5.58% (inactive); in assay [17], -11.2% (inactive). Moreover, the activity change % (negative = inhibition) in [11] was 5.01% (inactive). Besides, the activation in assay [12] was -0.529% (inactive); in assay [13], -0.62% (inactive).

As for `CN=C(N)NCC1CCOC1` (centres undefined), the Potency entry in assay [1], in [3], in [5], in [7], in [8] and in assay [15] was “inactive” throughout. For the same compound, the Potency result in assay [18] was “inactive”. The max response in assay [2] is 42%; in [6], -7.78%; in [9] it was -4.8%; in assay [10], 8.29% (inactive); in [14], -3.68% (inactive) and 0.552% (inactive); in assay [16] it was -1.14% (inactive). Also, the max response is -9.41% (inactive) in [17]; -8.95% (inactive) and -6.71% (inactive) in [19]. Moreover, the compound was called inactive in assay [4] and in assay [20]. For the same compound, the activity change % (negative = inhibition) in [11] is -7.34% (inactive). Besides, the activation in assay [12] is 20.9% (inactive) and -3.95% (inactive); in assay [13] it was 14.3% (inactive) and -0.391% (inactive).

Take `C=C(C)C(=O)OCCOC(=O)C(=C)C`: the Potency entry in assay [1], in assay [3], in assay [5], in [7], in assay [15] and in [18] was “inactive” each time. Further, the max response in [2] was -2.87%; in assay [6], 0.328%; in assay [9] it was -22.3%; in assay [14], -3.02% (inactive); in [16], -15.5% (inactive); in assay [17], -1.71% (inactive). For the same compound, the max response in assay [19] was -5.37% (inactive). Further, the compound was classed as inactive in assay [4] and in [20]. Moreover, in [11], the activity change % (negative = inhibition) is 17.4% (inactive). Moreover, the values for the activation in assay [12] and in [13] were -1.01% (inactive) and -1.11% (inactive), respectively.
